{"source": "PubChem BioAssay (NCI)", "note": "About 83,000 compounds went through this panel and 20% of them were active in at least one assay; those are over-represented in the sample as a whole.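 Compound tested at a single concentration for 48 hours in 96-well plates; a percent growth value below 10 was scored as active.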 Values without a mark were called inactive. Activity calls are given as the source filed them."}
{"system": "EKVX NSCLC", "experiment": "NCI-60 one-dose screen, 48 h (100 = growth as untreated, 0 = no growth, -100 = all killed)", "settings": "10 µM", "experimental": "Growth inhibition of the EKVX human Non-Small Cell Lung tumor cell line is measured as a screen for anti-cancer activity. Cells are grown in 96 well plates and exposed to the test compound for 48 hours. Compounds are tested at a single concentration, which is 10^-5 M for most compounds. The reported endpoint is percent growth (GI% or GIPRCNT), where numbers from 0 - 100% represent growth inhibition, and numbers from -100% - 0 represent cell death. For example, a value of 40 represents 60% growth inhibition. A value of 0 means no net growth occurred over the course of the experiment. A value of -40 indicates 40% of cells at the beginning of the experiment died by the end of the experiment. A value of -100 means all cells are dead at the end of the experiment.\nNCI-60 Human Tumor Cell Lines Screen was performed using the standard one-dose NCI protocol, which is described in more detail at https://dtp.cancer.gov/discovery_development/nci-60/default.htm.\nCompounds with GIPRCNT values below 10 were considered active. Activity score was based on GIPRCNT using the following formula: […]\nScore is 0 for GIPRCNT values of 100 or above, 50 for GIPRCNT values of 0, and 100 for GIPRCNT values of -100."}
{"smiles": "CCCCC(CCCCCC(CCCC)NCc1ccc2c(c1)OCO2)NCc1ccc2c(c1)OCO2", "note": "(stereo not given)", "growth": "-75.2% (active)"}
{"smiles": "CCOC(=O)C(=Cc1ccc(Br)cc1)C(=O)OCC", "growth": "50.5%"}
{"smiles": "COc1ccccc1CNCCN1C(=O)c2ccc3c4c(ccc(c24)C1=O)C(=O)N(CCNCc1ccccc1OC)C3=O", "growth": "-78.1% (active)"}
{"smiles": "COC(=O)[C@@H]1[C@H](O)[C@H](C)[C@H](O)[C@@](C)(O)/C=C\\C=C(C)C(=O)Nc2c(C)c(OC(C)=O)c3c(c2O)C(=O)C(C)=C2OCOC(=C23)C(C)=C[C@@](C)(O)[C@H](O)[C@@H](C)[C@H]1OC(C)=O", "growth": "108%"}
{"smiles": "Oc1[nH]c2cc(Cl)ccc2c1/C=c1/ccc2c(c1)N=C(c1cc(F)cc(F)c1)N=2", "growth": "57.2%"}
{"smiles": "O=C(NN1C(=O)CSC1c1ccc(Cl)cc1)c1cccnc1", "note": "(stereo not given)", "growth": "95.2%"}
{"smiles": "Clc1ccccc1N=Cc1ccc2c(c1)OCO2", "growth": "99.7%"}
{"smiles": "CCOC(=O)CCC(NC(=O)c1ccc(N)cc1)C(=O)OCC", "note": "(stereo not given)", "growth": "121%"}
{"smiles": "C/C(=N\\Nc1nc2ccccc2s1)c1ccncn1", "growth": "22.7%"}
{"smiles": "O=C1/C(=C/c2ccc(Cl)cc2)SC(=Nc2ccc(Cl)cc2)N1Cc1nc2ccccc2[nH]1", "growth": "64.5%"}
{"smiles": "CCOC(=O)c1ccc(NC(=O)Nc2ncc(Cl)cc2Cl)cc1", "growth": "111%"}
{"smiles": "O=C1OCC2=C1C(c1ccc(Cl)c(Cl)c1)c1cc3c(cc1N2CCO)OCCO3", "note": "(stereo not given)", "growth": "42.3%"}
{"smiles": "CCN1CCC2(CC1)OC(c1ccccc1)C(c1ccccc1)O2", "note": "(stereo not given)", "growth": "107%"}
{"smiles": "COc1ccc(NC(=O)CSc2nc3ccccc3c(=O)n2CCc2ccccc2)cc1", "growth": "75.2%"}
{"smiles": "CCCCCCCCN(CCCCCCCC)CCCCCCCCCN1CCCc2cc(OC)ccc21", "growth": "81.5%"}
{"smiles": "Cc1cccc2c(NCCN(C)C)c3cccc(C(=O)NCCN(C)C)c3nc12", "growth": "19.4%"}
{"smiles": "O=C1CC[C@@H]2CCCC[C@@H]2C1", "growth": "99.1%"}
{"smiles": "CCCCCCNC(=O)Oc1ccc(/C(=C(/CC)Cc2ccccc2)c2ccc(OCCN3CCCCC3)cc2)cc1", "growth": "85.1%"}
{"smiles": "CSc1cc(SC)ncn1", "growth": "107%"}
{"smiles": "COc1cc(NC(=O)CSc2nc3ccccc3c(=O)n2CCc2ccccc2)cc(OC)c1OC", "growth": "65.3%"}
{"smiles": "COc1ccc2c(c1)N(CCO)C1=C(C(=O)OC1)C2c1cc(OC)c(OC)c(OC)c1", "note": "(stereo not given)", "growth": "40.3%"}
{"smiles": "COc1ccc(OC)c(/C=C/c2nnc(Nc3ccc(Cl)cc3)o2)c1", "growth": "68.1%"}
{"smiles": "CN(C)CCOc1nc2ccccc2c2c1-c1ccc(Cl)cc1C2=O", "growth": "-1.93% (active)"}
{"smiles": "CN(C)CCN1C(=O)c2cccc3c(-c4ccc5ncn(C6CCCCC6)c5c4)ccc(c23)C1=O", "growth": "29.8%"}
{"smiles": "CS(=O)(=O)Nc1cccc(-c2cc(-c3ccccc3Cl)c(C#N)c(N)n2)c1", "growth": "27%"}
{"smiles": "COc1cc(C(=O)N2CCN(c3ccccc3OC)CC2)c(N)cc1OCCCN1CCN(c2ccccc2OC)CC1", "growth": "83.2%"}
{"smiles": "Cc1ccc(C(=O)Nc2cccc(F)c2)cc1NC(=O)C1(c2ncnc3[nH]ccc23)CC1", "growth": "91.8%"}
{"smiles": "O=C1OCC2=C1C(c1cccc(Cl)c1)c1cc3c(cc1N2CCO)OCO3", "note": "(stereo not given)", "growth": "56.6%"}
{"smiles": "CCCCN(CCCC)c1cc(C(=O)CCCCCN)c2ccccc2n1", "growth": "24%"}
{"smiles": "COc1ccc2c(c1)sc1nc(-c3ccccc3)c(-c3ccc(O)c(OC)c3)n12", "growth": "88.4%"}
{"smiles": "COc1cc2nc(Nc3cccc(C(=O)O)c3)nc(N)c2cc1OC", "growth": "95.2%"}
{"smiles": "CCCCCCCCCCCC[n+]1ccc(C(N)=O)cc1", "growth": "22.2%"}
{"smiles": "CCN(CC)CCNC(=O)c1ccc(NC(C)=O)cc1", "growth": "100%"}
{"smiles": "COc1cc(OC)cc(-c2cncn2-c2ccc(-c3nc4cc(OC)cc(OC)c4s3)cc2)c1", "growth": "51.3%"}
{"smiles": "COc1ccc(-c2nc3sccn3c2-c2nc3c([nH]2)C(=O)c2ccccc2C3=O)cc1", "growth": "83.1%"}
{"smiles": "CN1CCC2(CC1)NC(=O)c1c(c3ccc(Cl)c(Cl)c3n1C)C2C#N", "note": "(stereo not given)", "growth": "89%"}
{"smiles": "CO/N=C(/C(=O)NC1C(=O)N2C(C(=O)O)=C(COC(N)=O)CSC12)c1ccco1", "note": "(stereo not given)", "growth": "99.4%"}
{"smiles": "COc1ccc2nc3cc(Cl)ccc3c(NCCNCC(C)O)c2c1", "note": "(stereo not given)", "growth": "38.1%"}
{"smiles": "CN(C)C(=S)N/N=C\\C=N/NC(=S)N(C)C", "growth": "38.8%"}
{"smiles": "COc1cc(-c2nc(-c3nnc(-c4ccc(F)c(Cl)c4)o3)c3ccccn23)cc(OC)c1OC", "growth": "64.2%"}
